Results as given in PubChem BioAssay AID687016 (The Scripps Research Institute Molecular Screening Center, 2013).
Screen size: about 370,000 compounds; about 2,800 (0.76%) were called active. The list comes from a sample in which actives are over-represented; it also holds similar structures and randomly drawn compounds. Values without a mark were called inactive. No stated cut-off is given here; in the data, active means inhibition above about 21%; inactive means the rest.

Target: E3 ubiquitin-protein ligase UHRF1 (Homo sapiens) (UniProt Q96T88)
Sequence (Q96T88 whole entry, looked up, the tested form may be a part): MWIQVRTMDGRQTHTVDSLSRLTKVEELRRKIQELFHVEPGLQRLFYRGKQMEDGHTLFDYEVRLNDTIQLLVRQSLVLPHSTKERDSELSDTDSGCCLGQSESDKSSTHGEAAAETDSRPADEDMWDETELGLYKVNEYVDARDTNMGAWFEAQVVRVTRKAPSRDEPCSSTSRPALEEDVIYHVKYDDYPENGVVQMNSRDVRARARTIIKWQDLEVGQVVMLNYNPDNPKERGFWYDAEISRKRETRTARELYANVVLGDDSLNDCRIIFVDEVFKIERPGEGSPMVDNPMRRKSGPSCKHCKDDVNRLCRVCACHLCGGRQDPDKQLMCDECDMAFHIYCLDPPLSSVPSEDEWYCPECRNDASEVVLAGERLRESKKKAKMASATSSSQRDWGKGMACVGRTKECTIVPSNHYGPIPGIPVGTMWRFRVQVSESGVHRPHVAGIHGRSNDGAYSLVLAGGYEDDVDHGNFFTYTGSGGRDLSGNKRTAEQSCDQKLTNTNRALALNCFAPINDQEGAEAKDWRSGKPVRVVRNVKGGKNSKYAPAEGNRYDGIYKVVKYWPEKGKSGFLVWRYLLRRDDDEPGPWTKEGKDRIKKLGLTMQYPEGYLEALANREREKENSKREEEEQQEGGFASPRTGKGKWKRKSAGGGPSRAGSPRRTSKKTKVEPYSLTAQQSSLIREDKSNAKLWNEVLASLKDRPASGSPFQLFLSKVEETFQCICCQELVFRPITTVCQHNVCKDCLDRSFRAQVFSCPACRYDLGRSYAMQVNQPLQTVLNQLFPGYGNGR
Test: blockers of UHRF1 binding to methyl-oligo – biochemical, TR-FRET, human UHRF1, single concentration, counter-screen for MBD2 inhibitor project, primary screen (AID 687016);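 further: UHRF1 SRA domain binding a hemimethylated CpG hairpin DNA probe; 0% = median of test compound wells and 100% = reference inhibitor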
Conditions: UHRF1 binding to methylated oligo, at 4.4 µM, hits give high values

**Q.** `Cc1cc(/C=N/n2cnnc2)c(C)n1-c1ccc2ncccc2c1` was tested. Which inhibition did it give?
**A.** 0.89%

**Q.** `CC(C)(C)C(=O)Nc1ccc(-c2cn3cccnc3n2)cc1` was tested. Which inhibition did it give?
**A.** -3.25%

**Q.** For `Cc1cc(NS(=O)(=O)c2ccc(NC(=O)CSc3nnc(SCc4ccc(F)cc4)s3)cc2)nc(C)n1`, which inhibition is on record?
**A.** 3.58%

**Q.** With `CN1[C@H](Cc2ccccc2)COc2cccc(N3CCSCC3)c2S1(=O)=O` as the molecule, how does the inhibition read?
**A.** 6.46%

**Q.** With `CN[C@H]1C[C@H]2c3cc(N4CCOCC4)ccc3CCN2C[C@H]1[C@H](C)O` as the molecule, how does the inhibition read?
**A.** -0.07%

**Q.** Which inhibition does the source give for `O=C(OCC(=O)N1CCN(c2ccccc2)CC1)c1ccc([N+](=O)[O-])s1` here?
**A.** -3.28%

**Q.** For `COc1ccc(OC)c(S(=O)(=O)Nc2cccc(-c3ccc4nncn4n3)c2)c1`, which inhibition is on record?
**A.** -0.61%

**Q.** For `O=C(NC1CCC1)c1ccc(C#Cc2cccc(F)c2)c[n+]1[O-]`, which inhibition is on record?
**A.** -2.83%

**Q.** `O=C(Nc1ccccc1C(=O)N1CCCCC1)c1ccco1` was tested. Which inhibition did it give?
**A.** 3.17%

**Q.** How did the inhibition turn out when `COC(=O)c1cccc(Cn2ccc3ccc(-c4ccc5ccn(C(=O)C6CCCCC6)c5c4)cc32)c1` was run?
**A.** -1.71%

**Q.** With `CCc1nc2ccccc2n(CCOCCOCCn2c(=O)c(CC)nc3ccccc32)c1=O` as the molecule, how does the inhibition read?
**A.** 0.72%

**Q.** How did the inhibition turn out when `C=CCN(Cc1ccc2c(c1)OCO2)C(C#CC1CC1)C(C)(C)C` (configuration not stated) was run?
**A.** 1.41%

**Q.** How did the inhibition turn out when `COc1cccc(CN(C)C(=O)CC[C@H]2O[C@@H](n3cnc4c(NC(=O)c5ccccc5)ncnc43)[C@H](O)[C@@H]2O)c1` was run?
**A.** 0.17%

**Q.** With `CCN(CC)C(=O)C(=O)c1cn(CC(=O)NCc2ccc3c(c2)OCO3)c2ccccc12` as the molecule, how does the inhibition read?
**A.** 1.9%

**Q.** Which inhibition does the source give for `CC(=O)Nc1nc2ncccn2c1-c1ccc(C(F)(F)F)cc1` here?
**A.** -2.41%

**Q.** Which inhibition does the source give for `CCC(NC(=O)C1C2C=CC3(CN(Cc4ccccc4)C(=O)C13)O2)c1ccccc1` (configuration not stated) here?
**A.** 0.23%

**Q.** For `COc1ccccc1Cc1c(-c2ccc(Cl)cc2)nc2ccc(Cl)cn12`, which inhibition is on record?
**A.** -0.13%

**Q.** For `Cc1cc(C)c(OCCN2CC(C)OC(C)C2)c(Br)c1` (configuration not stated), which inhibition is on record?
**A.** 22.5% (active)

**Q.** `CCOC(=O)C1=C(C)NC2=C(C(=O)CC(C)(C)C2)C1c1ccc2c(c1)OCO2` (configuration not stated) was tested. Which inhibition did it give?
**A.** 3.68%

**Q.** With `CCCCCN1CCCCC(NC(=O)C(C)CCC)C1=O` (configuration not stated) as the molecule, how does the inhibition read?
**A.** -0.32%

**Q.** For `CC[C@@H](CCC(=O)N(c1ccccc1)c1ccccc1)C1CC1`, which inhibition is on record?
**A.** 1.36%

**Q.** For `O=C(NCc1ccc(Cl)cc1)NCc1ccc(Cl)cc1`, which inhibition is on record?
**A.** 24.9% (active)

**Q.** With `COC(=O)c1ccc2nc(-c3cccc(Br)c3)c(Cc3ccccc3C(F)(F)F)n2c1` as the molecule, how does the inhibition read?
**A.** 3.57%

**Q.** How did the inhibition turn out when `CC(C)(C)OC(=O)NCCc1ccccc1/C=C/S(=O)(=O)NCc1ccc(F)cc1` was run?
**A.** 3.54%

**Q.** `CN(C(N)=NC(=O)/C=C/c1ccccc1)C(C#Cc1ccccc1)Cc1ccccc1` (configuration not stated) was tested. Which inhibition did it give?
**A.** -1.59%

**Q.** How did the inhibition turn out when `CN(C)[C@@H]1C(=O)C(C(N)=O)=C(O)[C@@]2(O)C(=O)C3=C(O)c4c(O)ccc(Cl)c4[C@@H](O)[C@H]3C[C@@H]12` was run?
**A.** 35.1% (active)

**Q.** For `O=S1(=O)c2ccc(Br)cc2OC[C@H](Cc2ccccc2)N1Cc1cn(Cc2ccccc2)nn1`, which inhibition is on record?
**A.** 1.7%

**Q.** Which inhibition does the source give for `COc1cc(NC(=O)C2CCCN(S(=O)(=O)c3ccc(C(C)(C)C)cc3)C2)cc(OC)c1` (configuration not stated) here?
**A.** 2.42%

**Q.** How did the inhibition turn out when `COc1ccc(C(=O)COC(=O)c2ccc([N+](=O)[O-])s2)cc1OC` was run?
**A.** 21.7% (active)

**Q.** With `COc1ccc(C2Nc3ccccc3C(=O)N2Cc2cccs2)cc1COc1c(C)cccc1C` (configuration not stated) as the molecule, how does the inhibition read?
**A.** 1.56%

**Q.** Which inhibition does the source give for `CNS(=O)(=O)c1cccc(C(=O)OCC(=O)N2c3ccccc3NC(=O)C2(C)C)c1` here?
**A.** 5.39%

**Q.** With `CCOc1ccc(NC(=O)c2ccc(CSc3nnnn3C)cc2)cc1` as the molecule, how does the inhibition read?
**A.** -0.48%

**Q.** For `C#CCCN([C@H](C(=O)OC)C(C)C)S(=O)(=O)c1ccc(F)cc1Br`, which inhibition is on record?
**A.** -0.78%

**Q.** How did the inhibition turn out when `COc1ccc2c(c1)c(=Cc1ccc(N(C)C)cc1)c1cc(-c3ccccc3)[n+](C)n12` was run?
**A.** 57.8% (active)

**Q.** `CC(C)N1CCCCC(NC(=O)C(C)(C)C)C1=O` (configuration not stated) was tested. Which inhibition did it give?
**A.** -1.29%

**Q.** `CC(=O)O[C@@]1(C(C)=O)CCC2[C@H]3C=C(C)C4=CC(=O)CC[C@@]4(C)C3CC[C@]21C` (some centres not stated) was tested. Which inhibition did it give?
**A.** 2.53%

**Q.** With `COc1ccc(CCNc2nc(-c3cccc(NC(C)=O)c3)cs2)cc1OC` as the molecule, how does the inhibition read?
**A.** 63% (active)

**Q.** With `Cc1ccc(S(=O)(=O)NC(C)C(=O)NCc2ccc(Cl)cc2)cc1` (configuration not stated) as the molecule, how does the inhibition read?
**A.** 0.66%

**Q.** How did the inhibition turn out when `CCOc1ccccc1NC(=O)C12CC3CC(C1)CC(c1ccc(C)cc1)(C3)C2` was run?
**A.** 2.15%

**Q.** Which inhibition does the source give for `COc1ccc(-c2nc3ccc(Br)cn3c2Cc2ccc(C)cc2)cc1OC` here?
**A.** 4.35%

**Q.** How did the inhibition turn out when `O=C(COC(=O)Cc1ccc([N+](=O)[O-])cc1)NC1CCCCCC1` was run?
**A.** 45.9% (active)

**Q.** With `O=C(NCCCNC(=O)c1ccccc1Cl)c1cnccn1` as the molecule, how does the inhibition read?
**A.** 4.5%

**Q.** With `O=C(CSc1nnc(-c2cccc(Cl)c2)n1Cc1ccco1)Nc1ccc(OCc2ccccc2)cc1` as the molecule, how does the inhibition read?
**A.** -1.67%

**Q.** Which inhibition does the source give for `COc1ccc(C(=O)N2CCC(C(=O)Nc3ccc(C)cc3)CC2)cc1` here?
**A.** 98.2% (active)

**Q.** Which inhibition does the source give for `CCOC(=O)C1CCN(C(=O)C(C)(C)NC(=O)Nc2ccc(F)c(F)c2)CC1` here?
**A.** 2.59%

**Q.** With `CCCC1(C(=O)OC)NC(c2ccco2)C2C(=O)N(C)C(=O)C21` (configuration not stated) as the molecule, how does the inhibition read?
**A.** 26.9% (active)

**Q.** Which inhibition does the source give for `Cc1ccccc1CSc1nnc(CCCCCNC(=O)OC(C)(C)C)o1` here?
**A.** 0.59%

**Q.** Which inhibition does the source give for `COc1ccc(-n2c(COc3ccc(C)cc3)nnc2SCC(=O)Nc2ccc(Oc3ccccc3)cc2)cc1` here?
**A.** -5.28%

**Q.** `CCN(CC(=O)Nc1ccc(NC(C)=O)cc1)C(=O)C1CC(=O)N(Cc2ccc(C)cc2)C1` (configuration not stated) was tested. Which inhibition did it give?
**A.** 21.3% (active)

**Q.** For `COc1ccc(NS(=O)(=O)c2ccc(C)c(C(=O)NCC(c3cccs3)N3CCOCC3)c2)cc1` (configuration not stated), which inhibition is on record?
**A.** 3.98%

**Q.** How did the inhibition turn out when `COc1ccccc1C(=O)CSc1nnc(-c2ccccn2)n1-c1ccccc1` was run?
**A.** 0.85%

**Q.** With `Nn1c(SCC(=O)Nc2cccc3ccccc23)nnc1-c1cc(-c2ccc(F)cc2)n[nH]1` as the molecule, how does the inhibition read?
**A.** -1.05%

**Q.** With `O=C1C(=O)N(Cc2ccc(-c3ccsc3)cc2)c2ccc(OC(F)(F)F)cc21` as the molecule, how does the inhibition read?
**A.** 1.64%

**Q.** For `Fc1ccc2nc(COCc3nc4ccc(F)cc4[nH]3)[nH]c2c1`, which inhibition is on record?
**A.** 0.71%

**Q.** With `COc1ccc(CCNC(=O)CN(c2ccccc2)S(=O)(=O)c2ccccc2)cc1` as the molecule, how does the inhibition read?
**A.** 1.05%

**Q.** How did the inhibition turn out when `CC(C)(C)N(Cc1ccccc1)C(=O)c1ccncc1` was run?
**A.** 1.02%

**Q.** `CN(C(=O)COC(=O)c1cc(-c2ccco2)nc2ccccc12)C1CCS(=O)(=O)C1` (configuration not stated) was tested. Which inhibition did it give?
**A.** 52.1% (active)
